Only some compounds are listed: those with a hit (about 3.8% of all), similar ones and a draw of the others.
PAFAH1B2 inh = blocks human PAF acetylhydrolase 1b catalytic subunit 2; P68402; recombinant PAFAH1B2, FP-rhodamine activity probe, fluorescence polarization; inhibition, % at 3.39 µM; 340,000 tested, 1.2% active; AID 492953;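 active = inhibition above the mean of all tested compounds plus 3 SD, cut at about 24% in these data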
DSG3 Ab inh = blocks pemphigus antibody binding to human desmoglein-3 | P32926 | DSG3-coupled beads, scFv-anti-DSG3-GFP binding, flow cytometry; stronger effect = lower value | AID 588358 | 310,000 tested, 0.48% active | binding (percent of control), % at 10 µM;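 active = binding more than 3 SD below its plate's average and above zero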;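 also: hits lower antibody fragment binding to DSG3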
Target sequence (P32926 whole entry, looked up, the tested form may be a part): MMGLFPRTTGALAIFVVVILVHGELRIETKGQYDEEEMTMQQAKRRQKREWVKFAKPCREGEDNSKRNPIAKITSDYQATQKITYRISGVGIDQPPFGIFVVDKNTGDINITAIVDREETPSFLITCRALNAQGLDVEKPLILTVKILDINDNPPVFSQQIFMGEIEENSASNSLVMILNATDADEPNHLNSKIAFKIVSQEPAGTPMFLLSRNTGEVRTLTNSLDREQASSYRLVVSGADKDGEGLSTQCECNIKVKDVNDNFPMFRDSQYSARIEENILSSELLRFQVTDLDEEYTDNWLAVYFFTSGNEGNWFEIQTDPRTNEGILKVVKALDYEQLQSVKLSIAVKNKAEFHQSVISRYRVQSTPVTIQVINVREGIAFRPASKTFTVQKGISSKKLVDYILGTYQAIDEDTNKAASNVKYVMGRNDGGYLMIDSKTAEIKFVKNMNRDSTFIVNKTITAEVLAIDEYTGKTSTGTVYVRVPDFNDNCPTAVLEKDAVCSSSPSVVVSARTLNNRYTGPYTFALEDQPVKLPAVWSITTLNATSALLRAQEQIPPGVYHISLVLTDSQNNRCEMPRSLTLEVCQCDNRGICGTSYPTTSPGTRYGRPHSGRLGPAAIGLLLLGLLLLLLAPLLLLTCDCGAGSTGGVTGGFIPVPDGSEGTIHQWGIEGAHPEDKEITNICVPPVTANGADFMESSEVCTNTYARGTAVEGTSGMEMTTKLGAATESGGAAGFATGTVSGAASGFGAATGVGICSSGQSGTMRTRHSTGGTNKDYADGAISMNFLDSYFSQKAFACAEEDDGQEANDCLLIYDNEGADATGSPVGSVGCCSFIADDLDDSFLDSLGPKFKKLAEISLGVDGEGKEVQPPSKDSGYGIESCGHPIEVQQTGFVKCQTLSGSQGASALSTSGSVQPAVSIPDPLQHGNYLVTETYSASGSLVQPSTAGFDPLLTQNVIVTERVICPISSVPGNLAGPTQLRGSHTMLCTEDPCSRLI
PfM18AAP inh = blocks P. falciparum M18 aspartyl aminopeptidase. recombinant PfM18AAP, H-Glu-NHMec fluorogenic cleavage. inhibition, % at 7.35 µM. 290,000 tested, 1.2% active;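 active = inhibition above the campaign mean inhibition over all tested compounds plus 3 SD, cut at about 28% in these data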
PAFAH1B3 inh = inhibitors of human PAFAH1B3. AID 492972. recombinant PAFAH1B3, FP-rhodamine probe, fluorescence polarization. inhibition, % at 3.39 µM. 340,000 tested, 0.28% active;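 active = inhibition above the screen-wide average of all tested compounds plus 3 SD, cut at about 25% in these data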
PAFAH2 inh = inhibitors of human PAFAH2 | Q99487 | recombinant PAFAH2, FP-rhodamine activity probe, fluorescence polarization | inhibition, % at 3.39 µM | 340,000 tested, 0.99% active | AID 492956;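 active = inhibition above the mean over all tested compounds plus 3 SD, cut at about 30% in these data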;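 also: inhibitors block probe labeling of enzyme so polarization drops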
pPAFAH inh = inhibitors of human plasma PAF acetylhydrolase (pPAFAH). recombinant pPAFAH, FP-rhodamine probe fluorescence polarization. 330,000 tested, 1.5% active. inhibition, % at 3.39 µM. Q13093. AID 463082;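 active = inhibition above the mean inhibition across the screen plus 3 SD, cut at about 25% in these data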;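 also: inhibitors block binding of the rhodamine activity-based probe so polarization drops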
PAFAH2 confirm = PAFAH2 (human) inhibition, confirmed. shares compounds with PAFAH2 inh. recombinant PAFAH2, FP-rhodamine activity probe, fluorescence polarization. inhibition, % at 3.39 µM. 2,300 tested, 65% active. AID 493030;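 active = mean inhibition over three repeats above a set limit taken from the earlier primary screen, cut at about 30% in these data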;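 also: inhibitor blocks binding of rhodamine activity probe so polarization falls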
Of the large screens only hits and unclear results are named; the others gave an inactive call (follow-up assays come after a bar, where shown).

O=C(NCC(=O)N(c1ccccc1)C(C(=O)NC1CCCCC1)c1cccnc1)c1ccco1 (configuration not stated)	none
Cc1cc(C(=O)COC(=O)c2ccc(O)cc2)c(C)n1CC(F)(F)F	PAFAH2 inh 31 (no result: PfM18AAP inh) | PAFAH2 confirm inactive
Cc1ccccc1N1C(=O)C2CCCN2C1=S (configuration not stated)	none (no result: DSG3 Ab inh, PfM18AAP inh)
Cc1ccc(C(=O)Oc2oc(-c3ccco3)nc2C=Nc2ccc(Cl)cc2)cc1	PAFAH2 inh 41 | PAFAH2 confirm inactive
O=C(COC(=O)/C=C/c1cccc(Br)c1)NCCc1ccccc1	none (no result: PfM18AAP inh)
COc1cc(/C=C2\SC(=S)N(Nc3ccccc3)C2=O)ccc1O	none
CCCCCCn1c(=O)n2n(c1=O)C[C@]1(OC(=O)NCc3ccco3)CN(S(=O)(=O)c3ccc(C)cc3)C[C@]1(O)C2	none (no result: PAFAH1B2 inh, PfM18AAP inh, PAFAH1B3 inh, PAFAH2 inh, pPAFAH inh)
Cc1ccc(S(=O)(=O)N(C)C)cc1NC(=O)COC(=O)c1ccc2c(c1)NC(=O)CS2	PAFAH2 inh 51.9 | PAFAH2 confirm 43.0
COC(=O)[C@@H](N)Cc1ccc(O)c(O)c1	none (no result: DSG3 Ab inh, PfM18AAP inh)
COc1cc(/C=N/N2C(=O)CSC2=S)cc(Br)c1O	none (no result: pPAFAH inh)
O=C(COC(=O)/C=C/c1ccc(S(=O)(=O)N2CCOCC2)cc1)NCc1ccc(F)cc1	PAFAH2 inh 38.7 | PAFAH2 confirm 34.5
Cc1ccc(NC(=O)COC(=O)c2cccnc2Cl)cc1S(=O)(=O)N1CCCCC1	PAFAH2 inh 52.8 | PAFAH2 confirm 33.7
O=C(NC1CCCC1)c1sc(=S)n2c1[nH]c(=O)c1ccccc12	PAFAH2 inh 39 (no result: DSG3 Ab inh) | PAFAH2 confirm 32
O=C(OCc1nc(-c2ccccc2Cl)no1)c1ccco1	PAFAH2 inh 42.1 (no result: PfM18AAP inh) | PAFAH2 confirm 41.2
O=C(COC(=O)C12CC3CC(CC(C3)C1)C2)Nc1ccccc1F	PAFAH2 inh 40 | PAFAH2 confirm inactive
O=C(c1ccc2nccnc2c1)N1CCCC(N2CCN(c3ccc(F)cc3)CC2)C1 (configuration not stated)	none
Cc1cccc(C)c1NC(=O)COC(=O)/C=C/c1ccc(S(=O)(=O)N2CCOCC2)cc1	PAFAH2 inh 44.9 (no result: DSG3 Ab inh, PfM18AAP inh) | PAFAH2 confirm inactive
O=C(CN1CC(c2ccccc2)CC1=O)Nc1ccc2c(c1)OCO2 (configuration not stated)	PAFAH2 inh 32 | PAFAH2 confirm inactive
CCOc1ccc(C(=O)OCC(=O)Nc2cccc(S(=O)(=O)N3CCCC3)c2)cc1	PAFAH2 inh 68 (no result: PfM18AAP inh) | PAFAH2 confirm 57
COc1ccc(C(=O)OCC(=O)NCc2ccco2)cc1S(=O)(=O)N1CCN(c2cccc(Cl)c2)CC1	PAFAH2 inh 32 | PAFAH2 confirm 35
Cc1[nH]c2ccc(C(=O)OCC(=O)Nc3cccc(S(N)(=O)=O)c3)cc2c1C	PAFAH2 inh 69.3 (no result: DSG3 Ab inh, PfM18AAP inh) | PAFAH2 confirm 64.4
O=C(CSc1ncn[nH]1)Nc1ccccc1-c1ccccc1	none
O=c1oc(-c2ccco2)nc2c1cnn2-c1ccccc1	PAFAH2 inh 85.4 (no result: DSG3 Ab inh) | PAFAH2 confirm 59.3
COc1ccc(/C=C/C(=O)OCC(=O)Nc2c(C)cccc2C)cc1	PAFAH2 inh 63.2 | PAFAH2 confirm 65.2
O=C(O)C1CSC(c2ccco2)N1 (configuration not stated)	PAFAH2 inh 31.8 | PAFAH2 confirm inactive
CN(Cc1cnccn1)Cc1nc(Cc2ccccc2Cl)no1	none
Nc1ccc(Cn2ccc3c4c(N)nc(N)nc4ccc32)cc1	none (no result: PfM18AAP inh, pPAFAH inh)
O=C(NC(=S)N(CCO)Cc1ccccc1)c1ccc(S(=O)(=O)N2CCCC2)cc1	none
C=Cn1cc(CNC[C@H]2O[C@@H](n3ccc(N)nc3=O)[C@H](O)[C@@H]2O)c(C)n1	none (no result: PAFAH1B2 inh, PfM18AAP inh, PAFAH1B3 inh, PAFAH2 inh, pPAFAH inh)
CN(C)c1ccc(C(=O)OCC(=O)N2CCCCCC2)cc1	PAFAH2 inh 57 | PAFAH2 confirm 55
COc1ccc(Br)cc1/C=N/Nc1cccc(C(=O)O)c1	none
CC(C)CNC(=O)COC(=O)c1ccccc1SCC(=O)NCC(C)C	PAFAH2 inh 44 | PAFAH2 confirm 32
Cc1ccc(C(=O)OCC(=O)NCc2ccco2)cc1S(=O)(=O)N1CCOCC1	PAFAH2 inh 44 (no result: PfM18AAP inh) | PAFAH2 confirm 39
Cc1sc(N)nc1C12CC3CC(CC(C3)C1)C2	none (no result: DSG3 Ab inh)
O=[N+]([O-])c1ccc(/C=C/C2=NN(c3ccccc3)C(c3ccco3)C2)o1 (configuration not stated)	none (no result: pPAFAH inh)
CC(=O)c1cccc(NC(=O)COC(=O)c2ccc3c(c2)OCO3)c1	PAFAH2 inh 74.4 (no result: PfM18AAP inh) | PAFAH2 confirm 70.7
CC(=O)c1ccc(S(=O)(=O)NC2CC(=O)N(c3ccc(Cl)cc3)C2)cc1 (configuration not stated)	none (no result: PfM18AAP inh)
O=C(O)CN1C(=O)/C(=C\c2ccccc2OCc2ccc(Cl)cc2)SC1=S	PAFAH2 inh 30 | PAFAH2 confirm inactive
O=C(NC12CC3CC(CC(C3)C1)C2)c1ccc([N+](=O)[O-])o1	none
O=C(COC(=O)c1cccnc1Cl)Nc1cc(S(=O)(=O)N2CCCCCC2)ccc1Cl	PAFAH2 inh 31.5 (no result: PfM18AAP inh, pPAFAH inh) | PAFAH2 confirm inactive
CCOc1ccccc1NC(=O)CN(c1ccc(OC)cc1OC)S(=O)(=O)c1ccccc1[N+](=O)[O-]	none
Cn1cnnc1SCC(=O)Nc1sc2c(c1C(N)=O)CCC2	PAFAH2 inh 37.8, pPAFAH inh 34.4 | PAFAH2 confirm inactive
C=CCN(C(=O)CCC(=O)Nc1cc(C)on1)C(C(=O)NC(C)(C)CC)c1cccc(OC)c1OC (configuration not stated)	none
CC1Cc2ccccc2N1C(=O)COC(=O)c1ccc(N(C)C)cc1 (configuration not stated)	PAFAH2 inh 55 (no result: DSG3 Ab inh, PfM18AAP inh) | PAFAH2 confirm 55
CCc1cccc(CC)c1NC(=O)COC(=O)CC1c2ccccc2CCN1S(=O)(=O)c1ccccc1 (configuration not stated)	PAFAH2 inh 35 | PAFAH2 confirm inactive
N#Cc1cc([N+](=O)[O-])ccc1NC(=O)COC(=O)C1CCC(=O)N1 (configuration not stated)	none (no result: DSG3 Ab inh, PfM18AAP inh)
O=C(COC(=O)/C=C/c1ccccc1)Nc1cccc(Oc2ccccc2)c1	PAFAH2 inh 36 | PAFAH2 confirm 32
CC(OC(=O)C1CC1C)C(=O)Nc1ccc(Cl)cn1 (configuration not stated)	none (no result: PfM18AAP inh, pPAFAH inh)
Cc1ccccc1-c1nn[nH]n1	none
Cc1ccc(N2CCN(C(=O)c3ccccc3NC(=O)C3CC=CCC3C(=O)O)CC2)cc1 (configuration not stated)	PAFAH2 inh 66.0 (no result: DSG3 Ab inh) | PAFAH2 confirm 57.3
Cc1cccc(C)c1NC(=O)COC(=O)c1ccc2[nH]c3c(c2c1)CCCC3	PAFAH2 inh 70.4 | PAFAH2 confirm 62.1
O=[N+]([O-])c1cccc(/C=N/n2cnnc2)c1O	none
O=[N+]([O-])c1ccccc1S(=O)(=O)NC1CCCCCCC1	none
O=C(CNC(=S)N(CCCN1CCOCC1)Cc1cccs1)NCc1ccccc1Cl	PAFAH2 inh 47 | PAFAH2 confirm 31
O=C(COC(=O)c1cccs1)Nc1ccccc1C(F)(F)F	PAFAH2 inh 77 | PAFAH2 confirm 54

Screening results as filed in PubChem.
